From PubChem
The list is not random: actives were taken first. Their share in the collection is about 4.1%.
DAX1 inh-1: DAX1 (NR0B1) inhibitors on StAR promoter, primary screen, cell-based, luminescence, SF-1 (NR5A1), full-length DAX-1; HEK293T StAR-luciferase reporter, SF-1/DAX-1 repression relief; inhibition, % at 6.8 µM; 370,000 compounds, 1.1% hits; AID 652010, 2013;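 active = inhibition above the mean over all tested compounds plus 3 SD, cut at about 3.6% in these data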;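 also: 0% = DAX-1 cells with DMSO and 100% = cells lacking DAX-1 with DMSO; higher inhibition means more luminescence from relief of DAX-1 repression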
hgDAF-12 ag: H. glycines DAF-12 receptor agonists, primary screen, cell-based, luminescence, HEK293, GAL4 fusion, UAS-luciferase; 370,000 compounds, 1.8% hits; activation, % at 6.8 µM; HEK293 GAL4-hgDAF12 UAS-luciferase reporter, agonist luminescence; normalized to butyrate control;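 active = activation above a cutoff set at the mean of all screened compounds plus 3 SD, cut at about 10% in these data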;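 also: 0% = DMSO wells and 100% = sodium butyrate wells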
ssDAF-12 act: S. stercoralis DAF-12 nuclear receptor activators, primary screen, cell-based, luminescence, HEK293, GRIP1 co-expression, lit1-tk-luc; Nuclear hormone receptor DAF-12 (Strongyloides stercoralis); activation, % at 6.8 µM; 370,000 compounds, 1% hits; HEK293 ssDAF-12/GRIP1 lit1-tk-luc reporter; % of 3 µM dafachronic acid response;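 active = activation above the mean over all tested compounds plus 3 SD, cut at about 0.9% in these data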;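 also: 0% = DMSO-only wells and 100% = 3 µM delta7-dafachronic acid wells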
DAX1 inh-2: DAX1 (NR0B1) inhibitors, primary screen, cell-based, HEK293, Gal4-DAX1, luciferase luminescence. inhibition, % at 6.75 µM. 340,000 compounds, 0.99% hits. HEK293 Gal4-DAX1 luciferase reporter. AID 504766, 2011. Nuclear receptor subfamily 0 group B member 1 (Homo sapiens), P51843;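 active = inhibition above the mean over all tested compounds plus 3 SD, cut at about 4.2% in these data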;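 also: 0% = DAX1-transfected cells with DMSO and 100% = empty-vector control cells with DMSO; inhibition shows as a rise in luminescence from relieved DAX1 repression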
Target sequence (P51843 207-470 limits assumed): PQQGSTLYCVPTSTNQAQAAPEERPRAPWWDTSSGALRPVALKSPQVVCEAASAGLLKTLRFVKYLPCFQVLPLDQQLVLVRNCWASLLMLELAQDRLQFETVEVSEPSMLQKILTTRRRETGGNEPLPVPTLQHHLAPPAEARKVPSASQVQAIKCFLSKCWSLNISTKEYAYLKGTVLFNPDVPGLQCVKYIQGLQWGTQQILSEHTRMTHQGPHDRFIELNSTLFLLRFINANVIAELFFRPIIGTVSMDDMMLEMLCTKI
hcDAF-12 act: H. contortus DAF-12 nuclear receptor activators, primary screen, cell-based, luminescence, HEK293, lit1-tk-luc reporter. activation, % at 6.8 µM. 370,000 compounds, 1.4% hits. AID 652067, 2013. HEK293 hcDAF-12 lit1-tk-luc reporter; 0% DMSO, 100% Δ7-dafachronic acid;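 active = activation above the mean of all tested compounds plus 3 SD, cut at about 5.5% in these data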;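 also: 100% = response to 3 µM Δ7-dafachronic acid high control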
Starred values were filed as active, the others as inactive; . = no result shown.

SMILES | DAX1 inh-1 | hgDAF-12 ag | ssDAF-12 act | DAX1 inh-2 | hcDAF-12 act
CCOC(=O)Cn1c(-c2cccnc2)nc(-c2ccccc2)c1-c1ccccc1 | -1 | 2 | -1 | -2 | -3
Cc1ccc(S(=O)(=O)N2C[C@H]3C(=O)C[C@@H]4C(=O)N(c5ccccc5)C(=O)[C@@H]4[C@@H]3C[C@H]2c2cccs2)cc1 | 0 | 1 | -1 | . | 1
Cc1ccc(C(=O)C=CC=Cc2ccccc2)cc1 | 1 | 3 | -1 | 4.5* | 0
CCOC(=O)CSc1nc(Cc2ccccc2)nc2ccccc12 | 0 | -1 | -1 | 4.3* | -3
COc1ccc(C)cc1S(=O)(=O)N(C)CC(=O)N1CCCC1 | 0 | -3 | -1 | 4.8* | -2
CCCn1c(-c2cccc([N+](=O)[O-])c2)nc2c1c(=O)[nH]c(=O)n2Cc1ccccc1 | -1 | 0 | -1 | 6.4* | 0
C=CCSc1nnc2nc3[nH]c4c(C)cccc4c3nn12 | 1 | 6 | 0.9* | 1 | 4
Cc1ccc(OCC(=O)Nc2ccc(F)cc2)c([N+](=O)[O-])n1 | 3 | 10 | 0 | 7.0* | 5
CC(C)C[C@@H]1COc2cc(Br)ccc2S(=O)(=O)N1Cc1cn(CCC2OCCO2)nn1 | -1 | 0 | -1 | . | -1
COC(=O)[C@H](Cc1ccccc1)NC(=O)[C@H]1C[C@@]2(N3CCCC3)c3ccccc3N(C(=O)OC(C)(C)C)[C@H]2N1C(=O)OC(C)(C)C | 0 | -3 | -2 | . | 2
Cc1cc(NC(=O)CCCC(=O)N(CC(=O)NCCc2ccccc2)Cc2ccc(F)cc2)no1 | -1 | -2 | 1.1* | 0 | 0
Cc1ccnc(NC(=O)CCC(=O)c2cccs2)c1 | 4.0* | 1 | -1 | -5 | 2
C[C@H]1C(c2ccccc2F)O[C@]2(C[C@H](O)c3ccccc3O2)C[C@@H]1O (stereo not given in full) | -1 | 1 | -1 | . | 1
Cc1ccc(S(=O)(=O)N(C)CC(=O)N2CCCCCCC2)cc1 | -1 | 0 | -1 | -2 | 0
CCCCCC(=O)NC1CCCCN(Cc2cccc(Cl)c2)C1=O (stereo not given) | 0 | -3 | -1 | . | -1
N#CC1=C(O)C(c2ccccc2)n2c1nc(=O)c1ccccc12 (stereo not given) | 1 | 2 | -1 | 7.3* | 1
COc1ccc(C2N3CC4(C)CN2CC(C)(C3)C4=O)cc1OC (stereo not given) | 1 | 1 | -1 | 5.2* | -2
O=C(O)c1ccc2c(c1)N(Cc1ccc(F)cc1)C(=O)c1ccccc1S2 | 1 | -2 | -2 | 5.0* | -2
NC(=O)c1ccccc1OCc1cccc2ccccc12 | 0 | 0 | -2 | 1 | -2
O=C(CCc1ccccc1)N[C@H]1[C@@H](OC(=O)c2cnccn2)CCC[C@@]12C(=O)N(Cc1ccccc1)c1ccccc12 | -1 | 2 | -2 | . | 4
CCCCc1nnn2c1C1c3cc(Br)ccc3CCN1C(=O)C2 (stereo not given) | -1 | -1 | -1 | . | -3
Fc1cccc(/C=N/Nc2ccccn2)c1 | 2 | 2 | 0 | 2 | 2
Cc1cccc(-c2cccc3c4c([nH]c23)[C@@H]2C[C@H](N(C)C(=O)C3CCCCC3)[C@H]([C@H](C)O)CN2CC4)c1 | 0 | -3 | -1 | . | 2
O=[N+]([O-])c1ccc(Nc2ccc3ccccc3c2)nc1 | -1 | 11* | -1 | 1 | 3
c1csc(-c2noc(CN3CCOCC3)n2)c1 | 0 | 2 | -1 | 4.7* | 2
SMILES | DAX1 inh-1 | hgDAF-12 ag | ssDAF-12 act | DAX1 inh-2 | hcDAF-12 act
COc1ccc(CN2C(C(=O)NCC(C)C)CSCCS2(=O)=O)cc1 (stereo not given) | 0 | 7 | 0 | . | -2
COc1ccccc1-c1cc(-c2cc(Cl)ccc2O)n[nH]1 | 0 | 3 | -1 | 0 | 2
CC(=O)Oc1ccc2occ(C(=O)c3ccccc3)c2c1 | 1 | 9 | 0 | . | 4
Oc1ccc(Cl)cc1-c1cc(-c2ccccc2Cl)[nH]n1 | 1 | 10 | 0 | 5.6* | 6.1*
O=C1C2CC=C(Cl)CC2C(=O)N1CCc1c[nH]c2ccccc12 (stereo not given) | 1 | 3 | 1.2* | 2 | 4
O=C1CCC[C@H]2C[C@H](NCc3ccc(Cl)c(C(F)(F)F)c3)CC[C@]23CCCN13 | . | 0 | -1 | . | -1
Cc1oc2c(C)c3oc(=O)c(CCC(=O)NCCCN4CCCC4=O)c(C)c3cc2c1C | 0 | 0 | -1 | 4.3* | -4
COC(=O)[C@]12C[C@H](CC(=O)NCc3cccs3)C(=O)N(Cc3ccco3)C1=C[C@H](C1CCCC1)O[C@@H]2C | 0 | 4 | -1 | . | -3
O=C(Nc1ccc(NC(=O)C23CC4CC(CC(C4)C2)C3)cn1)c1ccco1 | 1 | 11* | 1 | 3 | 3
COc1ccc(NC(=O)/C=C/c2cccc(F)c2)cn1 | 3 | 13* | -1 | 2 | 2
COC(=O)[C@@H](Cc1c[nH]c2ccccc12)NCc1cccc(B(O)O)c1 | -1 | -2 | 0 | 0 | 5.8*
CCOc1ccc(-c2nc(-c3cccnc3)no2)cc1 | 4.5* | 12* | 0 | -1 | 4
Cc1ccc(NC(=S)NC(=O)C2CC2)c(C)c1 | 4.0* | 7 | 0 | 1 | 3
Cn1nc(-c2ccc(Cl)cc2)c2cc(C(=O)N3CCOCC3)sc21 | -1 | 6 | 0 | 0 | 5
COc1ccccc1CC(=O)Nc1ccc(C(=O)N2CCCCC2)cc1 | 3.9* | 0 | -1 | 1 | 0
COC(=O)[C@]12C[C@H](CC(=O)NCc3ccccc3)C(=O)N(Cc3cccc4ccccc34)C1=C[C@H](COCc1ccccc1)O[C@@H]2C | -1 | 1 | 0 | . | -1
Cc1ccc(-n2c(SCC(=O)Nc3ccc4c(c3)OCCO4)nnc2-c2ccccn2)cc1 | 0 | 4 | -1 | . | -2
Cc1ccc(C)n1NC(=O)c1ccccc1O | 3 | 4 | 1.4* | 2 | 4
CC(C)CCN(C)C1CCN(C(=O)NCc2ccccc2)CC1 | 1 | -1 | -1 | . | -2
C[C@@H]1COc2cc(N3CCSCC3)ccc2S(=O)(=O)N1C | -1 | 3 | 1 | . | 1
CCOC(=O)C(Nc1ccc2ccccc2c1)C(=O)OCC | 0 | 5 | 0 | 0 | 5.7*
CCC(C(=O)O)n1c2ccccc2c2cn[nH]c(=O)c21 (stereo not given) | 0 | 1 | 1.0* | -1 | 5
COC(=O)Nc1nnc(/C=C/c2ccccc2)s1 | 2 | 3 | 0 | 0 | 3
Nc1ccn([C@@H]2O[C@H](C(=O)N3CCN(C(=O)N4CCCCC4)CC3)[C@@H](O)[C@H]2O)c(=O)n1 | 1 | 0 | -1 | . | -1
CN(C)[C@H]1CCN(c2ccc3c(c2)O[C@H]2CCN(C2)S3(=O)=O)C1 | 0 | 0 | -1 | . | 0
Cc1cccc(NC(=O)c2cc([N+](=O)[O-])ccc2Cl)c1O | -2 | 7 | 0 | 1 | 6.3*
